In PubChem BioAssay:
The source made the active and inactive calls.

Assays:
[1] = system: Human papillomavirus type 1a protein E7 (residues 44-93); experiment: HPV1a E7 fragment binders on microarrays, primary screen, biochemical, small-molecule microarray, residues 44-93, 635 nm fluorescence (AID 1108); settings: small-molecule microarray binding, fluorescence 635 nm; higher = more signal;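 also: E7 fragment applied at 1 µg/mL in TBST for 1 h at 4 C; score combines spot fluorescence with its signal to noise ratio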
[2] = modulators of HCV replicon luciferase signal, primary screen, HCV replication inhibitor project, Huh7 cells, luciferase reporter (AID 1109); settings: 48 h, higher = more signal;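 also: huh7 hepatoma cells harbouring a luciferase neomycin HCV replicon reporter; luciferase luminescence as measure of HCV replicon replication; test concentration not given here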
[3] = biological target: Left-right determination factor 2 (Homo sapiens) (UniProt O00292); experiment: LEFTY2 binders on small-molecule microarrays, primary screen, biochemical, small-molecule microarray, 635 nm fluorescence scan (AID 1110); settings: LEFTY2 binding, higher = more signal
[4] = biological target: Calmodulin-1 (Homo sapiens) (UniProt P0DP23); experiment: CALM1 binders on microarrays, EGTA buffer, profiling panel, biochemical, small-molecule microarray, Cy5-labelled CALM1 (AID 1111); settings: Cy5-CALM1 binding fluorescence, higher = more signal;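 also: labelled calmodulin applied in Tris saline Tween buffer holding calcium plus EGTA and DTT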
[5] = biological target: Calmodulin-1 (Homo sapiens) (UniProt P0DP23); experiment: calcium-bound CALM1 binders on microarrays, profiling panel, artefact control for SMM control-protein annotation, biochemical, small-molecule microarray, Cy5-labelled CALM1, plus calcium (AID 1112); settings: Cy5-CALM1 binding fluorescence, higher = more signal;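 also: score merges spot fluorescence with signal to noise from triplicate slides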
[6] = small-molecule microarray binders of probe aWnt5a, primary screen, biochemical, biotinylated probe, 635/667 nm fluorescence (AID 1113); settings: higher = more signal;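 also: score merges 667 nm fluorescence intensity with signal-to-noise per printed feature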
[7] = small-molecule microarray binders of probe aShh, primary screen, biochemical, biotinylated probe, 635/667 nm fluorescence (AID 1114); settings: higher = more signal;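 also: probe is biotin-labelled aShh protein from a stem cell growth factor screen; measures binding of labelled protein to compounds printed on the slide; score merges feature fluorescence at 667 nm with signal-to-noise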
[8] = small-molecule microarray binders of probe aNog, primary screen, biochemical, biotinylated probe, 635/667 nm fluorescence (AID 1115); settings: higher = more signal;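 also: probe is biotinylated aNog protein used at 0.15 µg/mL for 1 h at 4 C; z-score combines 667 nm fluorescence of each spot with its signal to noise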
[9] = biological target: Torsin-1A-interacting protein 1 (Homo sapiens) (UniProt Q5JTV8); experiment: LAP1 binders from COS7 cell lysate, primary screen, small-molecule microarray, 635/667 nm fluorescence (AID 1116); settings: COS7-hLAP1 lysate binding, 635 nm fluorescence, higher = more signal
[10] = biological target: Alpha-bungarotoxin (Bungarus multicinctus) (UniProt P60615); experiment: alpha-bungarotoxin binders on microarray, profiling panel, artefact control for SMM control protein annotation, biochemical, small-molecule microarray, Alexa647 label, 635/667 nm fluorescence (AID 1117); settings: alpha-BTX-A647 binding fluorescence, higher = more signal
Albumin (Bos taurus) = Albumin (Bos taurus) (UniProt P02769); experiment: bovine serum albumin binders on microarray, profiling panel, artefact control for SMM control protein annotation, biochemical, small-molecule microarray, Alexa647 label, 635/667 nm fluorescence (AID 1118); settings: BSA-A647 binding, fluorescence 635 nm, higher = more signal;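 also: score merges 667 nm emission intensity and signal-to-noise per printed compound spot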
[11] = small-molecule microarray binders of probe aXIP, primary screen, biochemical, NeuroSMM set, 635/667 nm fluorescence (AID 1119); settings: higher = more signal, called active from +8 up or from −8 down;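 also: probe is the protein aXip251-270 applied at 1 µg/mL to compound-printed slides; binding of probe to printed compounds measured as 667 nm fluorescence plus signal to noise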
[12] = small-molecule binders of probe aNOTCH3, primary screen, biochemical, small-molecule microarray, 635/667 nm fluorescence (AID 1120); settings: higher = more signal;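 also: probe is a biotin-tagged antibody raised against NOTCH3 rather than NOTCH3 protein; score merges spot fluorescence near 667 nm with spot signal to noise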
[13] = small-molecule binders of probe aNOTCH2, primary screen, biochemical, small-molecule microarray, 635/667 nm fluorescence (AID 1121); settings: higher = more signal;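 also: score merges feature fluorescence read at 667 nm with its signal to noise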
[14] = biological target: Carbonic anhydrase 2 (Homo sapiens) (UniProt P00918); experiment: CAII small-molecule binders, profiling panel, biochemical, small-molecule microarray, Alexa647-labelled CAII (AID 1122); settings: CAII-A647 binding fluorescence, higher = more signal
[15] = COS7 lysate on small-molecule microarray, probe aHis, 635 nm (AID 1123); settings: COS7 cell lysate, fluorescence, higher = more signal;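 also: z-score combines 667nm fluorescence intensity with signal-to-noise per printed compound spot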
[16] = compound binding in COS7 lysate, probe aLAP1, primary screen, cell lysate, small-molecule microarray (AID 1124); settings: probe aLAP1, fluorescence, higher = more signal;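 also: lysate comes from COS7 cells expressing LAP1 and is applied at 0.3 µg/mL; score merges spot fluorescence near 667 nm with signal-to-noise over triplicate slides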
Sam68 (KHDRBS1) = experiment: Sam68 small-molecule binders, primary screen, biochemical, small-molecule microarray, 635 nm fluorescence (AID 1125); settings: small-molecule microarray binding, higher = more signal;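 also: score merges 667 nm channel intensity with signal to noise over triplicate slides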
[17] = system: Chordin-like protein 2 (CHRDL2); experiment: CHRDL2 small-molecule binders, primary screen, biochemical, small-molecule microarray, 635 nm fluorescence (AID 1126); settings: small-molecule microarray binding, fluorescence 635 nm; higher = more signal;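 also: printed compound slides probed with Chrdl2 protein at 4 µg/mL for 1 h at 4 C; score merges 667 nm emission intensity with signal to noise over three replicate slides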
[18] = biological target: Concanavalin-A (Canavalia ensiformis) (UniProt P02866); experiment: ConA small-molecule binders, primary screen, artefact control for SMM control protein annotation, biochemical, small-molecule microarray, Alexa647 label, 635 nm (AID 1127); settings: ConA-A647 binding fluorescence, higher = more signal;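 also: z combines 667 nm emission intensity with signal-to-noise across three replicate slides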
Concanavalin-A (Canavalia ensiformis), sequence (P02866 whole entry, looked up): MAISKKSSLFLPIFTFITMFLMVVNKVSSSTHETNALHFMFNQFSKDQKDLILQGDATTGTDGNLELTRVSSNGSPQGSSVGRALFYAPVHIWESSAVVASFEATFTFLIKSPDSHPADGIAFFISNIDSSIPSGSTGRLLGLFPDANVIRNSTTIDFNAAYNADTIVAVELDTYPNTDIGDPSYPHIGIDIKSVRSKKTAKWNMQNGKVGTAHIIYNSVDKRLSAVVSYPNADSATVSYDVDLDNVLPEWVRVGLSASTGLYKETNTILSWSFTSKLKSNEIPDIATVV

Albumin (Bos taurus), sequence (P02769 whole entry, looked up): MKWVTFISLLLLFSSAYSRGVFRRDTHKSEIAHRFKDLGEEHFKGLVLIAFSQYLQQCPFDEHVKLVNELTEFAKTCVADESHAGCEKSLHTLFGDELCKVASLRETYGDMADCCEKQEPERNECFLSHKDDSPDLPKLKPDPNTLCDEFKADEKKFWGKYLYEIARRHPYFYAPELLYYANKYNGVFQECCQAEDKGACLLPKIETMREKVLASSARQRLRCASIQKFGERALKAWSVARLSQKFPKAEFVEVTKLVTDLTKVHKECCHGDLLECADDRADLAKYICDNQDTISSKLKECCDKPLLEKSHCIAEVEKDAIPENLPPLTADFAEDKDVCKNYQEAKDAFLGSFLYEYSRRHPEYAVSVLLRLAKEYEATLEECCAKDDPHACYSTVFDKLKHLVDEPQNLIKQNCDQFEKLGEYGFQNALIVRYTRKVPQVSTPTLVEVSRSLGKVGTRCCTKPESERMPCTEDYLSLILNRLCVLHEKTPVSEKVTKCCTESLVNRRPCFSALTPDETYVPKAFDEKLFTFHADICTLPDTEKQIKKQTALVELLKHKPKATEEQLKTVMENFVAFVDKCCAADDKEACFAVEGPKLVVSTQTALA
Torsin-1A-interacting protein 1 (Homo sapiens), sequence (Q5JTV8 whole entry, looked up): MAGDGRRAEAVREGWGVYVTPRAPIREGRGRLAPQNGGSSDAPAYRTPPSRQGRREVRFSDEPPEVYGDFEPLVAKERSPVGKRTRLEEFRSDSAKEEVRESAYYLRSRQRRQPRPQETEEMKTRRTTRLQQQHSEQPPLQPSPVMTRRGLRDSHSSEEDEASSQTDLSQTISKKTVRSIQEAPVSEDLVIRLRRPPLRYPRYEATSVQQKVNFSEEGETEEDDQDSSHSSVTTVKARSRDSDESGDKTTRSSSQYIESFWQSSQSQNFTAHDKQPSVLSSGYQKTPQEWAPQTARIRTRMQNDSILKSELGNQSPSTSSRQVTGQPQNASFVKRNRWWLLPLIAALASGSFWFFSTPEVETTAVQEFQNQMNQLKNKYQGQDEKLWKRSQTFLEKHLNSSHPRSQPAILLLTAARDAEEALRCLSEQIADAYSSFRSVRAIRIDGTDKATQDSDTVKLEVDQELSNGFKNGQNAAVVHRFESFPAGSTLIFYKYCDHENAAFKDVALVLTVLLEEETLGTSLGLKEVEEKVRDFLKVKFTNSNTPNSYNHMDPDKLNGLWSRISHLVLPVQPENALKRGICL
Alpha-bungarotoxin (Bungarus multicinctus), sequence (P60615 whole entry, looked up): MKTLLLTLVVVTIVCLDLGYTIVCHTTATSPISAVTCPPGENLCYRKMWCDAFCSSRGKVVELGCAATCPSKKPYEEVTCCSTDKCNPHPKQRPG
Left-right determination factor 2 (Homo sapiens), sequence (O00292 whole entry, looked up): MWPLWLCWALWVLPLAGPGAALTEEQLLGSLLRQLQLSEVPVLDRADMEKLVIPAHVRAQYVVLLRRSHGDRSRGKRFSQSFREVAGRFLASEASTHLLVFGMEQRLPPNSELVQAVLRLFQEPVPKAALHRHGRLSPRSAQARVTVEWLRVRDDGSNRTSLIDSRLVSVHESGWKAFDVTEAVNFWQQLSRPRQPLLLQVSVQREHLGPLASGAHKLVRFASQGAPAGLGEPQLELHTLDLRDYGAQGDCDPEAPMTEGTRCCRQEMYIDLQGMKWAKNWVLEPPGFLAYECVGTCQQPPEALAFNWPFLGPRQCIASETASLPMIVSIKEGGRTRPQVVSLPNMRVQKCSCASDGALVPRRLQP

Structure (SMILES) | composite z-score [1] | z-score [2] | composite z-score [3] | composite z-score [4] | composite z-score [5] | composite z-score [6] | composite z-score [7] | composite z-score [8] | composite z-score [9] | composite z-score [10] | composite z-score (Albumin (Bos taurus)) | composite Z-score [11] | composite z-score [12] | composite z-score [13] | composite z-score [14] | composite z-score [15] | composite z-score [16] | composite z-score (Sam68 (KHDRBS1)) | composite z-score [17] | composite z-score [18]
COCCCNC(=O)[C@@]1(Sc2ccc(C)cc2)CC(=O)N(C(C)C)[C@@H]1c1ccc(CO)cc1I | 1.27 | -3.44 | -0.327 | -0.0081 | -0.0868 | -0.096 | -0.291 | -0.289 | 0.722 | 0.487 | -0.622 | 0.525 (inactive) | 0.0062 | -0.164 | 0.763 | 1.4 | 0.427 | 0.462 | -0.825 | 0.413
C=C(CCCC)C(=O)CC[C@@H](OC(=O)c1cccnc1)c1ccc(OCCO)cc1 | 0.849 | -2.35 | 0.249 | -0.588 | -0.684 | -0.0161 | -0.243 | -0.374 | 0.903 | 0.172 | -0.409 | 0.97 (inactive) | -0.0144 | -0.0357 | 0.718 | 0.719 | 0.488 | 0.947 | 0.894 | 0.239
CN(C)C(=O)[C@@]1(Cc2ccccc2N=[N+]=[N-])N=C(c2ccc(OCCCO)cc2)O[C@H]1c1ccccc1 | 0.0896 | -2.52 | 0.123 | 2.4 | 1.09 | 0.103 | -0.0022 | -0.743 | 1.32 | 2.17 | 0.897 | 2.37 (inactive) | 0.484 | 0.369 | 0.681 | 2.76 | 1.13 | 1.31 | -0.699 | 1.18
CC(C)OC(=O)CC(=O)CC(O)c1ccc([N+](=O)[O-])cc1 (stereo not given) | 1.13 | -0.601 | -0.698 | -0.759 | -0.833 | 0.093 | 0.163 | 0.431 | 0.47 | -0.292 | 0.169 | -0.314 (inactive) | -0.0413 | 0.0215 | 0.152 | 0.666 | 0.447 | 0.543 | -1.23 | -0.122
COCCOC(=O)N1C(=O)[C@@]2(c3cc(C#CCC(C(=O)OC)C(=O)OC)ccc31)[C@H](C(=O)NC[C@H](O)c1ccccc1)[C@H]1C(=O)O[C@H](c3ccccc3)[C@H](c3ccccc3)N1[C@@H]2c1ccc(O)cc1 | 1.37 | -0.545 | 0.102 | 1.65 | 0.247 | -0.0194 | -0.0146 | -0.038 | 1.37 | 0.195 | 0.661 | -0.0756 (inactive) | -0.0014 | -0.0974 | 0.614 | 1.67 | 0.243 | 0.378 | -0.769 | 0.708
O=C1N[C@@H](Cc2ccccc2)C(=O)N2[C@@H]1C[C@@H](C(=O)O)[C@H]2c1ccc(O)cc1 | 0.436 | 2.57 | 0.572 | 0.58 | -0.661 | 0.0718 | 0.0711 | -0.0382 | 0.466 | 0.431 | 0.145 | 0.84 (inactive) | 0.428 | 0.0712 | 0.757 | 1.33 | 0.341 | 0.754 | 1.1 | 1.01
[N-]=[N+]=NCc1ccccc1[C@H]1OC(c2ccc(OCCCO)cc2)=N[C@@]1(Cc1ccccc1)C(=O)NCCN1CCOCC1 | -0.442 | -1.62 | 0.293 | 0.572 | -0.138 | 0.0711 | 0.0088 | 1.97 | 1.28 | 1.78 | 0.985 | 0.0851 (inactive) | 0.576 | -0.0531 | 0.696 | 2.61 | 0.961 | 1.3 | 0.104 | 1.12
COc1ccc(C#Cc2ccc3c(c2)[C@]2(C(=O)N3)[C@H](c3ccc(OCCO)cc3)N3[C@H](c4ccccc4)[C@H](c4ccccc4)OC(=O)[C@H]3[C@@H]2C(=O)N2CCc3cc(OC)c(OC)cc3C2)cc1 | 1.33 | -1.23 | 0.461 | 1.08 | 0.684 | -0.0215 | 0.0589 | -0.155 | 0.168 | 0.841 | 0.0867 | -0.487 (inactive) | 0.233 | -0.23 | 0.438 | 2.04 | 0.216 | 1.12 | 0.704 | 1.09
CC(C)C(=C=CC[C@H](O)c1cccc(OCCO)c1)CCO | 0.133 | 0.121 | -0.0916 | -0.427 | -0.224 | -0.0165 | 0.201 | -0.272 | 0.0879 | 0.115 | 0.361 | 0.372 (inactive) | -0.173 | -0.14 | 0.512 | 0.397 | -0.207 | -0.126 | -0.298 | -0.0543
COc1ccc([Si](C)(C)[C@H]2[C@H](CCO)O[C@@]3(C(=O)N(Cc4ccccc4)c4ccc(N5C(=O)c6ccccc6Oc6ccccc65)cc43)[C@@H]2C)cc1 | 0.647 | -4.49 | -0.358 | 0.425 | 0.773 | 0.0431 | 0.213 | 0.195 | 0.323 | 0.178 | 0.467 | -0.216 (inactive) | -0.0984 | -0.106 | 0.532 | 1.47 | 0.62 | 0.442 | 0.214 | 0.823
COC(=O)[C@@]1(Cc2ccc(OC)cc2)[C@H]2c3cc(C(=O)N4CCCC4)n(Cc4cc(C)n(C)n4)c3C[C@H]2CN1C(=O)c1ccccc1 | 0.712 | -1.38 | 0.78 | 1.46 | 0.81 | 0.23 | 0.4 | 0.352 | 1.21 | 0.769 | 1.09 | 5.19 (inactive) | 0.313 | 0.446 | 0.962 | 3.19 | 0.637 | 1.32 | -1.19 | 0.485
